Only some compounds are listed: those with a hit (about 19% of all), similar ones and a draw of the others.
HT1080 IDH1KD tx = toxicity to HT-1080 IDH1 knockdown cells (counter line) | HT-1080 IDH1 knockdown viability, ATP luminescence, 48 h | Potency, µM (highest dose often 46.1 µM), usual class: cytotoxic | 2% of 360,000 active | AID 686971
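CellTiter-Glo luminescence after 48 h compound exposure at 37 degrees C of IDH1-knockdown HT-1080 cells in 5% FBS RPMI. %Activity scaled between DMSO wells and cell-free media wells, with curves fitted and assigned curve classes.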
TDP1 cell noCPT = qHTS for Inhibitors of human tyrosyl-DNA phosphodiesterase 1 (TDP1): qHTS in cells in absence of CPT | DT40 Tdp1-/- hTDP1 cells, no CPT, ATP luminescence, 48 h | Potency, µM (highest dose often 46.2 µM), usual class: inhibitors | 15% of 420,000 active; further: nearly all actives have a fitted effect of over 55% in size
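Compound effects on proliferation are scored in DT40 Tdp1-/-;hTDP1 cells in the absence of CPT. ATP levels (CellTiter-Glo luminescence) are recorded after a ≥48 hr, 37 °C incubation.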
DT40 TDP1 CPT = growth inhibition of DT40 Tdp1-/-;hTDP1 cells with camptothecin (screen for TDP1 inhibitors); AID 686979; chicken DT40 Tdp1-/-;hTDP1 cells + 20 nM CPT, ATP luminescence, 48 h; 12% of 420,000 active; Potency, µM (top dose mostly 46.2 µM), actives largely listed as inhibitors; further: nearly all actives have a fitted effect of over 55% in size
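Chicken DT40 Tdp1-/- cells complemented with human TDP1, 400 cells/well, exposed to compounds plus 20 nM camptothecin for at least 48 h at 37 C; viability read as ATP content by CellTiter-Glo luminescence.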
HT1080-NT tox = kills 2HG-producing HT-1080-NT fibrosarcoma cells | HT-1080-NT fibrosarcoma viability, CellTiter-Glo ATP luminescence, 48 h | Potency, µM (top dose mostly 46.1 µM), usual class: cytotoxic | 1.6% of 360,000 active;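 further: NT is the 2HG producing partner of a matched IDH1 knockdown line; nearly all actives have a fitted effect of over 55% in size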
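HT-1080-NT; 750 cells/well; 5% FBS RPMI; 48 h compound, 37 degrees C; CellTiter-Glo luminescence; curve fitting and curve-class assignment.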
IL-1B inflam inh = inhibitors of inflammasome signaling (IL-1 beta secretion) | THP-1 LPS/ATP IL-1B secretion, AlphaLISA, 16 h; active compounds read low | activity change, % at 57.5 µM | 4.7% of 360,000 active | AID 743279; in the data active means activity change below about -50%; inconclusive means mostly about -30% to -49%
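Secreted IL-1B measured by AlphaLISA bead assay after 16 h compound exposure of THP-1 cells; compounds (final up to 57.5 uM) added 1 h before LPS (250 ng/mL) and ATP (1.25 mM) stimulation; lower signal means less secretion.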
Numbers stand for hits; n = inactive; u = inconclusive; x = no result shown; [ ] = remark or other dose. Unless noted, the call rests on the fitted dose curve; in most records, active means well fitted curve in the direction sought with a large enough effect; inconclusive means small, poorly fitted or top-dose-only effect, or another doubt; inactive means no such curve, though single readings can be large; an effect the other way counts as inactive or inconclusive.

SMILES	HT1080 IDH1KD tx	TDP1 cell noCPT	DT40 TDP1 CPT	HT1080-NT tox	IL-1B inflam inh
Cc1cc(C)c(NC(=O)CN2C(=O)CCSc3ccc(S(=O)(=O)N4CCCC4)cc32)c(C)c1	x	n	n	x	x
CCN1CCN(CCCNC(=O)c2cc3c(=O)[nH]c4ccccc4c3s2)CC1	u	u	u	n	u
COc1ccc(C(=O)c2cn(CC(=O)Nc3cc(OC)cc(OC)c3)c3ccc(OC)cc3c2=O)cc1	x	u	n	x	x
O=C1COc2ccc(S(=O)(=O)N3CCN(c4cccc(Cl)c4)CC3)cc2N1	n	n	n	n	n
C/C(=N\NC(=O)c1nnn(-c2nonc2N)c1CN1CCC(C)CC1)c1ccc(Br)cc1	n	u	u	n	n
O=C(CSc1ncc2c(n1)-c1cc(Cl)ccc1N(Cc1ccccc1)S2(=O)=O)Nc1ccc(F)cc1F	x	u	18µM	x	x
CN1CCN(c2ncc3nc(-c4cc(F)cc(F)c4)c(=O)n(C4CC4)c3n2)CC1	x	n	u	x	x
O=C(Nc1ccccc1Br)N1CCC(CN2CCCC2)CC1	x	n	n	x	x
O=C(Nc1ccc(S(=O)(=O)N2CCCC2)cc1)C1CC(=O)N(c2ccc(F)cc2)C1 (stereo not given)	n	u	u	n	n
Cc1ccc(CNc2nc(-c3ccco3)nn2C(=O)c2ccccc2[N+](=O)[O-])cc1	x	18.4µM	u	x	x
O=C(CSc1ncn[nH]1)Nc1ccc(Cl)c(Cl)c1	n	u	n	n	-51.6
Cc1ccc(Cl)cc1N1CCN(C(=O)Cn2nc(C)n3c(cc4sccc43)c2=O)CC1	x	21µM	18µM	x	x
COc1ccc(CN2CCN(C(=O)c3ccc(S(=O)(=O)N4CCCCCC4)cc3)CC2)cc1	n	14.6µM	u	16.4µM	u
CCC(=O)NCCc1nc2cc(NC(=O)c3ccc(OC)cc3)ccc2n1C	n	n	n	n	n
Cc1ccc(C(=O)/C=C/c2ccc(Br)cc2)o1	n	23µM	u	n	-57
O=C(NCc1ccccc1)C1=C[C@H](c2ccc3c(c2)OCO3)C[C@H](OCc2ccc(CO)cc2)O1	n	u	6.51µM	n	n
Cc1ccc(S(=O)(=O)CCC(=O)OCC(=O)Nc2sccc2C#N)cc1	n	n	n	n	n
Cc1ccc(N(CC(=O)NC2CCCC2)C(=O)CCC(=O)Nc2nccs2)c(C)c1	n	u	n	n	-54.4
Cn1c(N)c(C(C[N+](=O)[O-])c2c(F)cccc2Cl)c(=O)n(C)c1=O (stereo not given)	u	2.1µM	2.6µM	u	n
CCCN(CCC)c1nc(N)nc(C#N)n1	x	18µM	u	x	x
O=C(C1=C(O)C(=O)N(CC2CCCO2)C1c1ccccc1)c1ccco1 (stereo not given)	n	n	n	n	n
CCCNC(=O)c1c(NC(=O)c2ccccc2F)sc2c1CCCCC2	x	n	n	x	x
COc1cccc(N2CCN(S(=O)(=O)c3cn(C)c(C)n3)CC2)c1	x	n	n	x	x
COc1ccc(Oc2c(Cl)cnn(-c3ccc(C)cc3)c2=O)cc1	n[9.24 µM]	26µM	u	u	-114
CCOc1ccc(-n2c(=O)c3c(C)c(C)sc3n(CC(=O)C(C)(C)C)c2=O)cc1	x	23µM	u	x	x
SMILES	HT1080 IDH1KD tx	TDP1 cell noCPT	DT40 TDP1 CPT	HT1080-NT tox	IL-1B inflam inh
Cc1cc2cc(CN(Cc3cccs3)C(=S)NCc3ccco3)c(=O)[nH]c2cc1C	n	u	u	n	n
O=S(=O)(NNc1ncc(C(F)(F)F)cc1Cl)c1ccc(F)cc1F	n	21µM	u	n	n
COc1ccc(Nc2nc3cc(C)ccc3cc2C#N)cc1	n	n	u	n	n
CCOC(=O)C1(C)C=C(Nc2cccc(C(=O)O)c2)C(=O)N1c1ccccc1 (stereo not given)	x	n	u	x	x
O=C1C=C(c2ccc(CO)cc2)C[C@@H](c2ccc(F)cc2)C1	n	23µM	n	n	n
Cc1ccc(S(=O)(=O)N2CCC(=O)N(C(COCc3cccc(C(F)(F)F)c3)C(C)C)CC2)cc1 (stereo not given)	n	21µM	16µM	n	n
Cc1ccc(C(=O)Nc2ccccc2N2CCCCC2)cc1	n	u	n	n	n
CCOC(=O)c1c(NC(=O)c2ccc(S(=O)(=O)N(C)C3CCCCC3)cc2)sc2c1CCN(C(C)C)C2	x	7.3µM	12µM	x	x
Cc1ccc(S(=O)(=O)N(Cc2ccccc2)C(C)C)cc1	n	18µM	18µM	n	n
C=C(C1=CCN(S(=O)C(C)(C)C)[C@@H]1CCO)c1ccccc1 (stereo not given in full)	n	23µM	7.3µM	n	n
C[C@H](CO)NC(=O)[C@H](C)[C@@H]1C[C@@]1(C)[C@@H](NC(=O)OCc1ccccc1)c1ccccc1	n	u	n	n	n
COC(=O)C(NC(=O)c1ccc(C)cc1)(Nc1cccc(C)n1)C(F)(F)F (stereo not given)	n	u	n	n	n
O=C(CN(Cc1ccco1)C(=O)c1ccccc1)Nc1ccc(Cl)c(Cl)c1	u	n	n	u	u
COc1ccc2c(c1OC)C(C1c3c(cc4c(c3OC)OCO4)CCN1C)OC2=O (stereo not given)	n	u	u	n	n
CC(CNC(=O)c1cc(Cl)ccc1[N+](=O)[O-])NC(=O)c1cc(Cl)ccc1[N+](=O)[O-] (stereo not given)	n	n	n	n	n
Cc1sc2c(c1C)c(=O)n(-c1ccccc1)c(=O)n2CC(=O)c1ccc(Cl)cc1	x	16µM	u	x	x
CCN1CCN(c2cc(C)c3cc(NC(=O)CCC(=O)N4CCN(c5ccccc5)CC4)ccc3n2)CC1	u	u	u	u	n
O=C(CSc1ccccc1C(=O)O)NCc1ccccc1	n	n	n	n	n
C=CS(=O)(=O)N(Cc1ccccc1Br)[C@H](CO)Cc1ccccc1	u	7.08µM	7.94µM	u	-108.2
O=C(CCc1ccccc1)NNC(=O)c1ccncc1	n	n	n	n	n

Screens deposited in PubChem BioAssay by National Center for Advancing Translational Sciences (NCATS).
